The campaign covered roughly 360,000 compounds. About 1,600 (0.44%) were called active.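 How the source made its calls: active means inhibition above the screen-wide average plus 3 SD (cut at about 13% in these data); inactive means the rest.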 What follows is part of a selection rich in actives, with near analogues and random picks from the rest.
molecular target: Galanin receptor type 3 (Homo sapiens) (UniProt O60755); assay: GalR3 antagonists in HEK293 cells, primary screen, cell-based, fluorescence readout (AID 651719); details: HEK293 GalR3-CNG cAMP membrane potential fluorescence; at 3 µM; stronger effect = higher value; galR3 body fused to GalR1 C-terminus;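 further: forskolin and galanin both at EC90 stimulate the cells; cAMP rise reported by CNG channel membrane potential dye signal; 0% = forskolin plus galanin with DMSO and 100% = forskolin alone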
Sequence (O60755 1-299 limits assumed): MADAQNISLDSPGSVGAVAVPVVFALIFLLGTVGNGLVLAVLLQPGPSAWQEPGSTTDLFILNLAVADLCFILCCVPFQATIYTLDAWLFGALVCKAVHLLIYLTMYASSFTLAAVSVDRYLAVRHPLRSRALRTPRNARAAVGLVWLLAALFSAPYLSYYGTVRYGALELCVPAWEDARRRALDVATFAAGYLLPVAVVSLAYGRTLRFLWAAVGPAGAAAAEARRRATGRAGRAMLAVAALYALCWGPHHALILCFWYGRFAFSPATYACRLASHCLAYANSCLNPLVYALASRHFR

Structure (SMILES)	inhibition
c1ccc(CNc2ncnc3[nH]ncc23)cc1	-4.19% (inactive)
N#Cc1ccc(OCCCN2CCC(C(O)(c3ccccc3)c3ccccc3)CC2)c(F)c1	-9.27% (inactive)
COc1ccc(NS(=O)(=O)c2cc(NC(=O)c3ccc(S(=O)(=O)N(C)C)cc3)ccc2N2CCOCC2)cc1	-5.13% (inactive)
COC(=O)[C@]1(Cc2ccccc2)NC=C(C(=O)c2ccccc2)[C@@H]1c1cccc(OC)c1	-6.78% (inactive)
COc1ccc(CCNc2nc(C)cc(C)n2)cc1OC	-8.92% (inactive)
CN(CC(=O)Nc1ccc(OC(F)(F)F)cc1)C(=O)C1CCC1	-3.79% (inactive)
COc1ccc(C2=CN(Cc3ccccc3)C(c3ccc(OC)cc3)CC2=O)cc1 (configuration not stated)	-4.04% (inactive)
COC(=O)c1ccc(CN2C(=O)[C@]3(OCCC=C[C@H]3C)c3c(Br)cccc32)cc1	-6.8% (inactive)
COc1ccccc1CCn1cnc(-c2ccccc2)c1C(C)C	-9.98% (inactive)
Cc1nc(N)sc1N=Nc1c(C)n(C)n(-c2ccccc2)c1=O	-1.11% (inactive)
Brc1ccc(COCCc2cn(Cc3ccccc3)c3ccccc23)cc1	3.44% (inactive)
CCOc1ccc(Br)cc1CSC(=N)N	58.7% (active)
Cc1ccc2nc(-c3ccc(CN4CCC(n5cc(-c6ccccc6)[nH]c5=O)CC4)cc3)c(-c3ccccc3)nc2c1	-5.31% (inactive)
CC(=O)N1C[C@@H](CO)[C@@H](N(C)C(=O)C(C)(C)C)C[C@H]1c1ccccc1Br	-3.56% (inactive)
COc1ccc(-c2cc(C(F)(F)F)nc(S(C)(=O)=O)n2)cc1OC	20.7% (active)
Nc1nc(NCC(=O)O)nc(N2CCCCCC2)c1[N+](=O)[O-]	15.1% (active)
CCOC(=O)Cn1c2c(n(-c3ccc(F)cc3)c1=O)C=C(c1ccccc1)[C@@H](C)C(C(=O)N(C)C1CCCCC1)=C2	-7.9% (inactive)
Brc1ccc(OCCn2ccnc2)cc1	0.74% (inactive)
O=C(/C=C/c1c(Cl)cccc1Cl)NCc1ccccc1	-6.6% (inactive)

Structure (SMILES)	inhibition
CCOc1ccccc1C(=O)N1CCC[C@@H]1C(=O)N1CCC[C@H]1C(=O)NCc1ccccc1	-4.67% (inactive)
CC(=O)c1ccc(NC(=O)N[C@@H](Cc2ccccc2)C(=O)O)cc1	-4.01% (inactive)
COc1ccccc1-c1ccc([C@@H]2C[C@H]3[C@H](CON3C)CN2S(=O)(=O)c2cc(Cl)cc(Cl)c2)cc1	-6.77% (inactive)
Cc1cccc(N2CCN(C(c3ccccc3)c3nnnn3CC3CCCO3)CC2)c1C (configuration not stated)	-2.6% (inactive)
O=C(Nc1ccc(CSc2ccccc2)cc1)c1ccc(CN2CCOCC2)cc1	95.3% (active)
COc1cccc(-c2cc(CNC(=O)[C@@H](Cc3ccccc3)NC(=O)[C@H]3O[C@@H](n4cnc(C(N)=O)n4)[C@H](O)[C@@H]3O)no2)c1	-7.28% (inactive)
Cc1cc2c(nc1C)CCCN2C	-4.98% (inactive)
O=C(CSc1nnc(-c2ccco2)n1CC1CCCO1)c1ccccc1 (configuration not stated)	-2.73% (inactive)
CCCNC(=O)C1(C)CCN1C(=O)Cc1ccc(-c2ccccc2)cc1 (configuration not stated)	-4.21% (inactive)
Cn1c(CN2CCOCC2)nc2cc(NC(=O)c3ccc(Cl)cc3)ccc21	74.6% (active)
CC(C)C[C@H](NC(=O)CC1CCCC1)C(=O)N1CCC[C@H]1C(=O)NCc1ccccc1	1.69% (inactive)
CC(C)[C@@H](C)/C=C/[C@@H](C)[C@H]1CC[C@@H]2[C@]1(C)CCC1[C@]23C=C[C@]2(C[C@@H](O)CC[C@]12C)N(c1ccc([N+](=O)[O-])cn1)O3 (some centres not stated)	2.02% (inactive)
O=S1(=O)c2ccc(Br)cc2-n2nncc2CN1Cc1cccc(Cl)c1	-7.46% (inactive)
CCc1ccc(C2=CC(=O)CC(C)(C)C2=O)cc1	-5.55% (inactive)
CC(=O)c1c(C)[nH]c(C(=O)COC(=O)c2cccs2)c1C	-4.13% (inactive)
CC(C)(C)n1nc(C2CC2)c(Br)c1NC(=O)c1ccccc1F	-6.97% (inactive)
CC(C)(CNC(=O)c1ccc(Cl)c(S(=O)(=O)N2CCc3ccccc3C2)c1)N1CCOCC1	98.3% (active)
COc1ccc(-c2ccccc2C2Cc3nnccc3CN2C(=O)Nc2ccccc2)cc1 (configuration not stated)	-8.69% (inactive)

— PubChem BioAssay AID651719 (The Scripps Research Institute Molecular Screening Center, 2012)
